# Experimental data as given in PubChem BioAssay.
# The source made the active and inactive calls. Cut-off read from the data, not from the text of the source, unless noted: active = inhibition above about 80%; inactive = the rest.
# Columns and labels:
# [1] = LFS_MB_P medulloblastoma growth inhibition, cell-based, chromothripsis tumors, cisplatin or BGB combos (AID 1671449); details: LFS_MB_P medulloblastoma cells;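 note: cells exposed for 96 hours; 0% = vehicle DMSO and 100% = killing by high DMSO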
# [2] = HDN33 neuroblastoma growth inhibition, cell-based, chromothripsis tumors, cisplatin or BGB combos (AID 1671450); details: HDN33 neuroblastoma cells, stronger effect = higher value;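 note: cells exposed to compound for four days; 0% = vehicle DMSO and 100% = cell killing by high DMSO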
# [3] = ICB984 medulloblastoma cell growth inhibition, synergistic combos for chromothripsis tumors, cisplatin or BGB combos (AID 1671451; call rule not given here;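 note: cells exposed for 96 hours before readout; 0% = vehicle DMSO and 100% = killing by high DMSO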); details: ICB984 medulloblastoma cells, drug combinations, stronger effect = higher value
# [4] = LFS_MB_1R medulloblastoma cell growth inhibition, synergistic combos for chromothripsis tumors, cisplatin or BGB combos (AID 1671452); details: LFS_MB_1R medulloblastoma cells, stronger effect = higher value;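 note: cells exposed for 96 hours before readout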
# [5] = HTB85 osteosarcoma cell growth inhibition, synergistic combos for chromothripsis tumors, BGB or cisplatin IC20 combos (AID 1671453); details: HTB85 osteosarcoma cells, drug combinations, stronger effect = higher value;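 note: cells exposed for 96 hours before readout; 0% = vehicle DMSO and 100% = high DMSO killing control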
# [6] = CRL2098 osteosarcoma cell growth inhibition, synergistic combos for chromothripsis tumors, BGB or cisplatin IC20 combos (AID 1671454); details: CRL2098 osteosarcoma cells, drug combinations, stronger effect = higher value;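 note: cells exposed for 96 h before readout; 0% = vehicle DMSO and 100% = killing by high DMSO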
# [7] = HD-MB03 medulloblastoma cell growth inhibition, synergistic combos for chromothripsis tumors, BGB or cisplatin IC20 combos (AID 1671455; in the data active = inhibition above about 83%;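 note: 0% = vehicle DMSO and 100% = high DMSO as cytotoxic control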); details: HD-MB03 medulloblastoma cells, stronger effect = higher value
# [8] = UWB1.289 ovarian carcinoma cell growth inhibition, synergistic combos for chromothripsis tumors, BGB or cisplatin combos (AID 1671456); details: UWB1.289 ovarian carcinoma cells, stronger effect = higher value;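 note: cells exposed to compound for four days; 0% = vehicle DMSO and 100% = killing by high DMSO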
# [9] = LFS_MB_2R medulloblastoma cell growth inhibition, synergistic combos for chromothripsis tumors, cisplatin combos (AID 1671457); details: LFS_MB_2R medulloblastoma cells, stronger effect = higher value;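 note: cells exposed to compound for four days before readout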
# [10] = MDA-MB-436 breast carcinoma cell growth inhibition, synergistic combos for chromothripsis tumors, BGB or cisplatin combos (AID 1671458; call rule not given here;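 note: cells exposed for 96 hours; 0% = vehicle DMSO and 100% = killing by high DMSO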); details: MDA-MB-436 breast carcinoma growth inhibition, drug combinations, stronger effect = higher value
# [11] = UWB1.289_BRCA1 ovarian cancer growth, cell-based, BGB or cisplatin combinations (AID 1671459); details: UWB1.289 BRCA1 ovarian carcinoma, drug combinations, stronger effect = higher value
# [12] = human astrocyte viability loss, single and combined drugs, cytotoxicity control for chromothriptic childhood tumor combination screen, cell-based, BGB or cisplatin IC20 combos (AID 1671460); details: Human astrocytes, drug combinations, stronger effect = higher value;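 note: cells exposed to compounds for 96 hours before viability readout; 0% = vehicle and 100% = killing control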
# [13] = growth inhibition of BT084 medulloblastoma cells, cell-based, ICGC_MB145, cisplatin and BGB IC40 combos (AID 1671461); details: drug combinations, stronger effect = higher value;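 note: cells exposed to drugs for 96 hours; 0% = vehicle DMSO and 100% = high DMSO full killing control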
# [14] = growth inhibition of RCMB18 medulloblastoma cells, cell-based, cisplatin and BGB IC40 combos (AID 1671462); details: stronger effect = higher value;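 note: cells exposed to compound for four days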
# [15] = growth inhibition of CRL1545 osteosarcoma cells, cell-based, cisplatin and BGB IC20 combos (AID 1671464); details: stronger effect = higher value;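 note: cells exposed to compound for 96 hours before readout; 0% = vehicle DMSO and 100% = high DMSO killing control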
# [16] = measured here: combination with BGB IC40, at 0.05 µM
# [17] = measured here: with BGB IC20 combination, at 0.5 µM
# [18] = measured here: with cisplatin IC20 combination, at 0.5 µM
# [19] = measured here: combination with cisplatin, at 0.5 µM
# [20] = measured here: combination with cisplatin, at 5 µM
smiles,measurement,setting,value
O=C(CCCCCCC(=O)NO)NO,inhibition,"[1]; at 0.5 µM, stronger effect = higher value",-16.3% (inactive)
same,inhibition,"[1]; measured here: combination with BGB IC20, at 0.005 µM",3.43%
same,inhibition,"[1]; measured here: combination with BGB IC40, at 0.005 µM",-7.94%
same,inhibition,[1]; [16],-3.7%
same,inhibition,"[1]; measured here: combination with cisplatin, at 0.5 µM, stronger effect = higher value",-17.1%
same,inhibition,"[1]; measured here: combination with cisplatin, at 5 µM, stronger effect = higher value",37.5%
same,inhibition,"[2]; BGB combo, at 5 µM",16.4%
same,inhibition,[2]; at 0.5 µM,-16.1% (inactive)
same,inhibition,"[2]; cisplatin combo, at 5 µM",-6.26%
same,inhibition,[2]; [17],-13.7%
same,inhibition,[2]; [18],-21.3%
same,inhibition,"[2]; single agent, at 5 µM",-0.771%
same,inhibition,"[3]; BGB IC20 combo, at 0.005 µM",-20.4%
same,inhibition,"[3]; BGB IC40 combo, at 0.005 µM",-41.1%
same,inhibition,"[3]; BGB IC40 combo, at 0.05 µM",-25.8%
same,inhibition,[3]; at 0.5 µM,-27% (inactive)
same,inhibition,"[3]; cisplatin combo, at 0.05 µM",-30.8%
same,inhibition,"[3]; cisplatin combo, at 0.5 µM",-31.2%
same,inhibition,"[3]; cisplatin combo, at 5 µM",-49.1%
same,inhibition,"[3]; measured here: 5 uM single agent, at 5 µM",-5.09%
same,inhibition,[4]; at 0.5 µM,-25% (inactive)
same,inhibition,[4]; [16],-41%
same,inhibition,[4]; [19],-39.7%
same,inhibition,[4]; [20],-49.3%
same,inhibition,[5]; at 0.5 µM,-16.4% (inactive)
same,inhibition,"[5]; measured here: with BGB IC20, at 0.5 µM",-21.4%
same,inhibition,"[5]; measured here: with BGB IC20, at 5 µM",7.58%
same,inhibition,"[5]; measured here: with cisplatin IC20, at 0.5 µM",-13.1%
same,inhibition,"[5]; measured here: with cisplatin IC20, at 5 µM",-1.96%
same,inhibition,"[5]; single agent, at 5 µM",8.05%
same,inhibition,[6]; at 0.5 µM,-49.2% (inactive)
same,inhibition,"[6]; measured here: combination with BGB at IC20, at 0.5 µM",-52%
same,inhibition,"[6]; measured here: combination with cisplatin at IC20, at 0.5 µM",-0.415%
same,inhibition,[7]; at 0.5 µM,-7.45% (inactive)
same,inhibition,"[7]; measured here: combo with BGB at IC20, at 0.5 µM",-12.8%
same,inhibition,"[7]; measured here: combo with cisplatin at IC20, at 0.5 µM",-0.883%
same,inhibition,[8]; at 0.5 µM,-11.1% (inactive)
same,inhibition,"[8]; measured here: inhibition with BGB combination, at 0.05 µM",12.4%
same,inhibition,"[8]; measured here: inhibition with cisplatin combination, at 0.05 µM",-20.9%
same,inhibition,[9]; at 0.5 µM,7.53% (inactive)
same,inhibition,[9]; [19],-13.9%
same,inhibition,[9]; [20],4.86%
same,inhibition,[10]; at 0.5 µM,-5.23% (inactive)
same,inhibition,"[10]; measured here: BGB combination, at 0.5 µM",0.608%
same,inhibition,"[10]; measured here: BGB combination, at 5 µM",5.89%
same,inhibition,"[10]; measured here: cisplatin combination, at 0.5 µM",-7.76%
same,inhibition,"[10]; measured here: cisplatin combination, at 5 µM",14.4%
same,inhibition,"[11]; BGB combination, concentration series, at 5 µM",21.1%
same,inhibition,[11]; at 0.5 µM,-7.22% (inactive)
same,inhibition,"[11]; cisplatin combination, concentration series, at 5 µM",38.6%
same,inhibition,[12]; at 0.5 µM,-7.15% (inactive)
same,inhibition,"[12]; measured here: combo with BGB IC20, at 0.5 µM",-3.26%
same,inhibition,"[12]; measured here: combo with cisplatin IC20, at 0.5 µM",-13%
same,inhibition,[13]; at 0.5 µM,-7.26% (inactive)
same,inhibition,"[13]; cisplatin combination, at 0.5 µM",-13%
same,inhibition,"[13]; cisplatin combination, at 5 µM",18.3%
same,inhibition,"[13]; measured here: BGB IC40 combination 0.05 uM, at 0.05 µM",-15.2%
same,inhibition,"[13]; single agent, at 5 µM",28.5%
same,inhibition,[14]; at 0.5 µM,-4.15% (inactive)
same,inhibition,"[14]; cisplatin combo, at 5 µM",6.83%
same,inhibition,"[14]; measured here: BGB IC40 combination, at 0.05 µM",-1.04%
same,inhibition,[14]; [19],-1.18%
same,inhibition,"[14]; single agent, at 5 µM",-14.5%
same,inhibition,[15]; at 0.5 µM,-30.5% (inactive)
same,inhibition,[15]; [17],-55.7%
same,inhibition,[15]; [18],-17.9%
same,inhibition,"[15]; single agent, at 0.05 µM",-50.7%
same,inhibition,"[15]; single agent, at 5 µM",-1.16%
